The values below come from PubChem BioAssay.

For part of these data: Entries with a potency or affinity are not part of this list. The source made the active and inactive calls.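 The calls were made as follows, unless noted: active = primary screen activator hit with a dose response curve and TRPC4 channel activation at any tested dose; inactive = no activation, no dose response, or not a primary hit.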

Assay [1] has as its system TRPC4 beta (transient receptor potential cation channel C4), mouse. The assay is described as follows: TRPC4 cation channel opening, retest – cell-based, Fluo4 calcium, HEK293 TRPC4beta/mu-opioid, duplicates, 10 µM, confirmation (AID 2426;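 active = fluorescence ratio normalized to control raised more than 50% in primary screen plus both repeat runs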;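 as to activation: percent rise of integrated ratio over buffer wells lacking compound which define 0%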). To be noted: Fluo4 calcium fluorescence, at 10 µM; hits give high values.
The test system of assay [2] is transient receptor potential cation channel C4 beta (TRPC4), mouse. The assay is described as follows: TRPC4 cation channel opening, second retest – cell-based, second round, Fluo4, HEK293 TRPC4beta/mu-opioid, 1 µM, confirmation (AID 2461;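 active = primary screen active and over 50% activation in each of two duplicate runs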). The following applies: Fluo4 calcium fluorescence, at 1 µM; hits give high values.
Assay [3] relates to TRPC4 (transient receptor potential cation channel C4 beta), mouse. The assay is described as follows: potentiation of DAMGO EC20 TRPC4 response – cell-based, second round, Fluo-4, HEK293 TRPC4beta/mu-opioid, 1 µM, confirmation (AID 2554;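 active = primary screen hit whose fluorescence ratio, in both repeats, exceeds the weak agonist control mean by 3 SD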). To be noted: DAMGO EC20, Fluo-4 calcium flux, at 1 µM; hits give high values.
The test system of assay [4] is TRPC4 beta (transient receptor potential cation channel C4), mouse. The experiment in a line: potentiation of DAMGO EC20 TRPC4 response – cell-based, Fluo-4, HEK293 TRPC4beta/mu-opioid, confirmation (AID 2555;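 active = primary screen hit whose calcium fluorescence ratio, in both repeats, exceeds the weak agonist control mean by 3 SD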). The following applies: DAMGO EC20, Fluo-4 calcium flux, at 10 µM; hits give high values. (In general: Calcium assays in cells follow changes in intracellular calcium, usually with a dye or a luminescent sensor.)

In assay [5] the target is Short transient receptor potential channel 4 (Mus musculus) (UniProt Q9QUQ5). The assay is described as follows: blockers of DAMGO-evoked TRPC4 calcium flux – cell-based, Fluo4, HEK293 TRPC4beta/mu-opioid, confirmation (AID 2636;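 active = calcium signal cut by more than 3 SD below the full-agonist control yet still positive, in both repeats and the earlier primary screen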). To be noted: at 10 µM; hits give high values.
The target is the same in assay [6]. The experiment in a line: blockers of DAMGO-evoked TRPC4 calcium flux – cell-based, second round, Fluo4, HEK293 TRPC4beta/mu-opioid, 1 µM, confirmation (AID 2637;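 active = calcium signal ratio cut to more than 3 SD under the fully stimulated control mean yet still positive, in both repeats and the primary screen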). To be noted: at 1 µM; hits give high values.
The target is the same in assay [7]. The assay is described as follows: calcium entry via TRPC4 opening agents – cell-based, HEK293 TRPC4/mu-opioid, Fluo-4 calcium, dose response (AID 434937).
For assay [8] the target is unchanged. The experiment in a line: potentiation of DAMGO-evoked TRPC4 calcium signal – cell-based, HEK293 TRPC4/mu-opioid, Fluo-4 calcium, EC20 DAMGO, dose response (AID 434941;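 active = earlier screen potentiator hit that boosts the TRPC4 ion channel at some dose, with a dose response; inactive = no potentiation, no dose response, or not a prior hit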;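 also: calcium entry triggered by an EC20 dose of DAMGO at the co-expressed mu-opioid receptor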).
Assay [9] has the same target. The experiment in a line: block of DAMGO-driven TRPC4 calcium entry – cell-based, HEK293 TRPC4/mu-opioid, Fluo-4 calcium, dose response (AID 434942;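 active = primary screen inhibitor hit that blocks the TRPC4 channel at some tested dose, yielding a dose curve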).
For assay [10], the target named is Short transient receptor potential channel 6 (Mus musculus) (UniProt Q61143). The experiment in a line: TRPC6 blockade by TRPC4 inhibitor hits – cell-based, HEK293, membrane potential dye, duplicate, selectivity assay for TRPC4 inhibitor project, confirmation (AID 434948;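 active = active in primary screen and both duplicates, each dropping signal beyond three positive-control SD with fluorescence still positive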). The following applies: HEK293 TRPC6, membrane potential dye fluorescence, at 10 µM, stimulated with maximal-effect acetylcholine; hits give high values.

For assay [11] the target is unchanged. The assay is described as follows: TRPC6 opening by TRPC4 activator hits – cell-based, HEK293, membrane potential dye, duplicate, selectivity assay for TRPC4 activator project, confirmation (AID 434950;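 active = membrane potential signal rise above negative control mean plus 3 SD in both duplicates, also active in the earlier TRPC4 screen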). The following applies: HEK293 TRPC6, membrane potential fluorescence, at 10 µM; activation: hits give high values; outcome: activation.
For assay [12] the target is unchanged. The assay is described as follows: positive modulators of mouse TRPC6 channel – HEK293 cells, membrane potential dye, duplicate, selectivity assay for TRPC4 potentiator project, confirmation (AID 434952;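 active = compound raising the membrane signal above positive-control mean plus 3 SD in both repeats, and a primary screen hit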). To be noted: HEK293 TRPC6, membrane potential dye fluorescence, at 10 µM, maximal acetylcholine added after compound; hits give high values.
The target of assay [13] is Short transient receptor potential channel 4 (Mus musculus) (UniProt Q9QUQ5). The assay is described as follows: calcium flux activators in TRPC4/5HT1a cells, counter-screen for TRPC4 activator project, cell-based, second counter screen, HEK293 TRPC4/5HT1a, Fluo-4 (AID 434977;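 active = calcium signal rise above buffer-control mean plus 5 SD in both duplicates, and also a hit in the primary screen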). To be noted: Fluo-4 calcium flux, at 10 µM; hits give high values.
Assay [14] can be described thus: serotonin-gated TRPC4 signal block – cell-based, second counter screen, HEK293 TRPC4/5HT1a, Fluo-4, counter-screen for TRPC4 inhibitor project, confirmation (AID 434978;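 active = primary screen active whose calcium signal fell more than 3 SD beyond the full-serotonin control mean in both duplicate plates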;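 as to outcome: serotonin given first at submaximal then at maximal dose after compound preincubation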). The following applies: Fluo-4 calcium flux, at 10 µM, serotonin added to trigger calcium flux; hits give high values. For orientation: The purpose of a counterscreen is to sort out artefacts and off-target activity.

The subject of assay [15] is TRPC4 (mouse), co-expressed with 5HT1a in HEK293. The assay is described as follows: enhancement of serotonin-evoked TRPC4 response – cell-based, second counter screen, HEK293 TRPC4/5HT1a, Fluo-4, counter-screen for TRPC4 potentiator project, confirmation (AID 434979;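 active = signal rise over 3 SD above mean of control wells given weak agonist, in both repeats and first screen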). To be noted: Fluo-4 calcium flux, at 10 µM, serotonin added at its EC20 dose; hits give high values.
The nature of assay [16]: nonspecific calcium rise without TRPC4 – cell-based, HEK293 mu-opioid receptor line, counter-screen for TRPC4 activator project, confirmation (AID 449723;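 active = hit in primary screen, with calcium signal over 5 SD above buffer well mean in both duplicates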;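 also: counter screen cells carry the mu-opioid receptor alone and lack TRPC4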). The following applies: HEK293 mu-opioid cells, Fluo-4 calcium fluorescence, at 10 µM; hits give high values.
The nature of assay [17]: nonspecific potentiation of DAMGO calcium response – cell-based, HEK293 mu-opioid receptor line, counter-screen for TRPC4 allosteric potentiator project, confirmation (AID 449724;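 active = calcium signal rise more than 3 SD above the low-dose agonist control mean, in both duplicate plates and the primary screen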;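 also: HEK293 cells carrying mu-opioid receptor only with no TRPC4 channel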). The following applies: HEK293 mu-opioid receptor cells, Fluo-4 calcium flux, at 10 µM, compound added before EC20 DAMGO stimulus; hits give high values.

Short transient receptor potential channel 4 (Mus musculus), sequence (Q9QUQ5 whole entry, looked up): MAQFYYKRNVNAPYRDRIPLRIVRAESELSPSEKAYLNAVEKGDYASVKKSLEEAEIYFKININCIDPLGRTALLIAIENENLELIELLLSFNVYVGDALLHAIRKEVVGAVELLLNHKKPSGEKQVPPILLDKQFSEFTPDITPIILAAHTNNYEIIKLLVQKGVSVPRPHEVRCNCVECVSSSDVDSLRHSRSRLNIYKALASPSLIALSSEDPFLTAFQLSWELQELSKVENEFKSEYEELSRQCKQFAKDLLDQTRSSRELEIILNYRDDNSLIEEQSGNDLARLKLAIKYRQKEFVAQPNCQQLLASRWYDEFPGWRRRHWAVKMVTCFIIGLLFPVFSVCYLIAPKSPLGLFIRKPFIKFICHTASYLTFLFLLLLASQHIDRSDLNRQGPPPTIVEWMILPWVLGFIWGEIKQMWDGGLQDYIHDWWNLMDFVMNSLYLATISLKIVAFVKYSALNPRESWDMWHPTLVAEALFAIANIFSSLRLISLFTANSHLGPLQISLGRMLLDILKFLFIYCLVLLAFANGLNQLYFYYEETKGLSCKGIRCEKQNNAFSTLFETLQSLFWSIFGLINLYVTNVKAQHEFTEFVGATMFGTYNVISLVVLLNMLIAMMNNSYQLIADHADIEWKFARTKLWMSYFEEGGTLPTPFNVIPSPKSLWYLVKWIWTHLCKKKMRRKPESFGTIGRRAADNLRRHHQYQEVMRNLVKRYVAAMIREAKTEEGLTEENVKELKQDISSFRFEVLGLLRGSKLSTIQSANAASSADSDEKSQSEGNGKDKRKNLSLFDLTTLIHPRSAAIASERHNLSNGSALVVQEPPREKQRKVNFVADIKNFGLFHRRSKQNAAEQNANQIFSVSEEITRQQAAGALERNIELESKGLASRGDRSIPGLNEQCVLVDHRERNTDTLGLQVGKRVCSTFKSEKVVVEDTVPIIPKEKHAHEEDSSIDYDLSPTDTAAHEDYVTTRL
Short transient receptor potential channel 6 (Mus musculus), sequence (Q61143 whole entry, looked up): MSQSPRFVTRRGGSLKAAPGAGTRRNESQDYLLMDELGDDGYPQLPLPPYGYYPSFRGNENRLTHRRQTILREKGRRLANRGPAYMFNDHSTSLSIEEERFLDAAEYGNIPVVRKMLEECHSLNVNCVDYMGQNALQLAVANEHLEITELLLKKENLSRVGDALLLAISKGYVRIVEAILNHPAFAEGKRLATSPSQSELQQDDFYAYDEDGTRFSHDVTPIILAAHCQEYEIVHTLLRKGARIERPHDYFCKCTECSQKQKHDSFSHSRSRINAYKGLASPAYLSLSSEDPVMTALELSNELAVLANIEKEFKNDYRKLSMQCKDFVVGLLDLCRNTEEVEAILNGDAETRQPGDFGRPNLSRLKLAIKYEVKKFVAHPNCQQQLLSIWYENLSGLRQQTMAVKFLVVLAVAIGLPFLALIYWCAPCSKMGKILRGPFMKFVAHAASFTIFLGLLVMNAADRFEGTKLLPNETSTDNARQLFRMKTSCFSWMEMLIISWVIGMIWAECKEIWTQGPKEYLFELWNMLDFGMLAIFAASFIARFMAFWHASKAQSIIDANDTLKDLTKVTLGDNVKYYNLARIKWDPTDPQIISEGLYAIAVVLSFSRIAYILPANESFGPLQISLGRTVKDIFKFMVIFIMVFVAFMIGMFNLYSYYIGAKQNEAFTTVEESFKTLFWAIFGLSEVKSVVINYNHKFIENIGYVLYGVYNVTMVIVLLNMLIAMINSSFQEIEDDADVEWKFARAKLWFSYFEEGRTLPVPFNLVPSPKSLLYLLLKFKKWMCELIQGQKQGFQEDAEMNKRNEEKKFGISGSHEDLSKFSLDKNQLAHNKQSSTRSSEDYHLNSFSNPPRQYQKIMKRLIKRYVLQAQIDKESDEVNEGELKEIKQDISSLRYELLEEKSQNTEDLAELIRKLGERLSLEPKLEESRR

As to `Cc1ccc(C(=O)Nc2ccccc2C(=O)N2CC3(C)CC2CC(C)(C)C3)cc1` (stereo not given), the result in [1], in [2], in assay [3], in [4], in assay [5] and in assay [6] was inactive. For the same compound, the outcome in assay [7], in [8], in [9], in assay [10], in assay [11] and in assay [12] was inactive. Besides, the result in [13], in assay [14], in assay [15], in assay [16] and in assay [17] was inactive.

With `C/C(=N\NC(=O)COc1ccc(C)cc1C(C)C)c1ccc(-n2ccnc2)cc1`, the outcome in [1], in [2], in [3], in [4], in assay [5] and in [6] was inactive. In addition, the result in assay [7], in [8], in assay [9], in assay [10], in assay [11] and in assay [12] was inactive. Also, the outcome in assay [13], in [14], in assay [16] and in assay [17] was inactive. The potentiation in assay [15] is 10.4% (active).

For `CC1(C)CN=c2s/c(=C\c3ccc(Cl)cc3)c(=O)n2C1`, the outcome in assay [1], in assay [2], in [3], in assay [4], in [5] and in assay [6] was inactive. Besides, the result in assay [7], in assay [8], in assay [9], in assay [10], in [11] and in assay [12] was inactive. Besides, the outcome in assay [13], in [14], in assay [16] and in [17] was inactive. In [15], the potentiation is 25.3% (active).

As for `CC1CCCN(C2=C(NS(=O)(=O)c3ccc(Br)cc3)C(=O)c3ccccc3C2=O)C1` (stereo not given), the outcome in [1], in assay [2], in assay [3], in assay [4], in assay [5] and in assay [6] was inactive. The result in assay [7], in [8], in [9], in assay [10], in assay [11] and in assay [12] was inactive. The outcome in assay [13], in assay [14], in assay [15], in assay [16] and in [17] was inactive.

With `CCCCc1nnc(NC(=O)C2CCN(c3ncnc4sc(C)c(C)c34)CC2)s1`, the outcome in assay [1], in assay [2], in [3], in assay [4], in [5] and in [6] was inactive. For the same compound, the result in assay [7], in [8], in [9], in assay [10], in [11] and in [12] was inactive. Besides, the result in [13], in assay [14], in [15], in assay [16] and in [17] was inactive.

Turning to `CN(CCNC(=O)c1ccc(/C=N/O)nc1)Cc1ccccc1`, the result in [1], in assay [2], in assay [5], in [6], in assay [7] and in assay [8] was inactive. In addition, the outcome in assay [9], in assay [10], in assay [11], in assay [12], in [13] and in assay [14] was inactive. For the same compound, the result in [16] and in assay [17] was inactive. Besides, the potentiation was 18% (active) in assay [3], 8% (active) in assay [4] and 19.6% (active) in [15].

On to `COC(=O)[C@@]12CCCCN1[C@H](c1ccc(-c3ccccc3)cc1)[C@@H]1C(=O)N(C)C(=O)[C@@H]12`, for which the outcome in [1], in assay [2], in [3], in [4], in [5] and in [6] was inactive. Further, the result in assay [7], in assay [8], in assay [9], in [10], in assay [11] and in assay [12] was inactive. Further, the result in assay [13], in assay [14], in [16] and in [17] was inactive. For the same compound, the potentiation in assay [15] is 20.4% (active).

As to `COc1ccc(C(=O)CN2CCN(CCN3C(=O)c4cccc5cccc(c45)C3=O)CC2)cc1`, the result in assay [1], in assay [2], in assay [5], in [6], in assay [7] and in assay [8] was inactive. Besides, the outcome in assay [9], in [10], in [11], in assay [12], in [13] and in [14] was inactive. In addition, the result in assay [16] and in [17] was inactive. The potentiation in assay [3] is 21% (active); in assay [4] it was 29% (active); in assay [15], 18.9% (active).

`CC(C)Cn1c(CN2CCN(C)C(CCO)C2)nc2ccccc21` (stereo not given): the outcome in [1], in [2], in assay [3], in assay [4], in [5] and in [6] was inactive. Further, the result in [7], in assay [8], in assay [9], in assay [10], in [11] and in assay [12] was inactive. Also, the result in [13], in [14], in [15], in [16] and in assay [17] was inactive.

On to `Cc1nn2c(N3CCN(C)CC3)c3c(nc2c1-c1ccccc1)CCCC3`, for which the result in assay [1], in [2], in [3], in assay [4], in assay [5] and in assay [6] was inactive. Moreover, the outcome in [7], in assay [8], in assay [9], in assay [10], in assay [11] and in assay [12] was inactive. In addition, the outcome in assay [13], in [14], in assay [15], in [16] and in assay [17] was inactive.

For `CN1CCN(Cc2nc3ccccc3n2C)CC1CCO` (stereo not given), the outcome in [1], in assay [2], in assay [3], in [4], in [5] and in assay [6] was inactive. Besides, the outcome in assay [7], in assay [8], in assay [9], in assay [10], in assay [11] and in [12] was inactive. Besides, the result in assay [13], in [14], in assay [16] and in assay [17] was inactive. The potentiation in [15] is 9.01% (active).

In the case of `N=c1c(C(=O)NCc2ccc(F)cc2)cc2c(=O)n3ccccc3nc2n1Cc1ccco1`, the result in assay [1], in assay [2], in assay [3], in [5], in assay [6] and in assay [7] was inactive. Moreover, the outcome in assay [8], in [9], in [10], in assay [11], in [12] and in assay [13] was inactive. In addition, the outcome in assay [14], in assay [15], in assay [16] and in [17] was inactive. For the same compound, the potentiation in assay [4] was 17% (active).

As for `Cc1cc(OCC(=O)NNC(=S)NC(=O)c2cccs2)ccc1Cl`, the outcome in assay [1], in [2], in [3], in [4], in [5] and in assay [6] was inactive. For the same compound, the outcome in assay [7], in [8], in assay [9], in assay [10], in assay [11] and in assay [12] was inactive. Moreover, the outcome in assay [13], in assay [14], in assay [15], in [16] and in assay [17] was inactive.

Take `CCN(CC)c1ccc(CNc2nc3ccccc3n2CCN2CCCCC2)cc1`: in assay [1], the activation is 109% (active). For the same compound, the result in [2], in assay [3], in [4], in [5], in assay [6] and in assay [7] was inactive. In addition, the outcome in [8], in assay [9], in assay [10], in [11], in assay [12] and in assay [13] was inactive. For the same compound, the result in assay [14], in assay [15], in assay [16] and in assay [17] was inactive.

On to `c1ccc(-c2nc(NCc3cccnc3)c3ccccc3n2)cc1`, for which the outcome in assay [1], in [2], in assay [3], in assay [4], in assay [6] and in [7] was inactive. Besides, the result in assay [8], in assay [9], in assay [10], in assay [11], in [12] and in [13] was inactive. Further, the result in assay [15], in [16] and in [17] was inactive. Also, the inhibition in [5] was 89% (active); in assay [14], 36.3% (active).

Broadly, the inhibition is the share of the control response that was lost under treatment.
